PubChem BioAssay
Inconclusive results are not listed. The source made the active and inactive calls.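 How the source made its calls, unless noted: active means inhibition above 54%, about 3 SD of non-fluorescent compounds; inactive means the rest.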 Peptide text beside a SMILES is read from it. * marks the point of attachment. Boc = CC(C)(C)OC(=O)*

Columns and labels:
[1] = rapamycin-like changes in RPL19A-GFP expression – cell-based, S. cerevisiae, multiplex flow cytometry, primary screen (AID 1862; in the data active means percent of DMSO control GFP below about 86%;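 further: lower values mimic rapamycin by blocking the RPL19A rise seen in DMSO cells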); conditions: S. cerevisiae RPL19A-GFP strain, flow cytometry fluorescence, 3 h; at 10 µM; stronger effect = lower value
[2] = TOR pathway GLN3 branch reporter MEP2-GFP changes – S. cerevisiae, multiplex flow cytometry, primary screen (AID 1867;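 active means GFP response, as percent of the DMSO control, above the screen-wide mean plus 3 SD, about 139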;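 further: median GFP channel fluorescence of barcode-gated MEP2-GFP cells measured by flow cytometry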); conditions: S. cerevisiae MEP2-GFP strain, 3 h, at 10 µM, stronger effect = higher value, 100% means same as DMSO wells
[3] = TOR pathway RTG branch CIT2 reporter changes – S. cerevisiae, GFP fusion, multiplex flow cytometry, primary screen (AID 1870;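 active means percent response above a set limit, the screen-wide mean plus 3 SD, cut at about 130% in these data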;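 further: barcoded CIT2-GFP strain pooled with four other GFP strains with rapamycin as positive control; median GFP fluorescence per well over plate mean of DMSO wells so 100% = DMSO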); conditions: S. cerevisiae CIT2-GFP expression, 3 h, at 10 µM, stronger effect = higher value
[4] = TOR pathway LAP4-GFP level changes – S. cerevisiae, multiplex flow cytometry, primary screen (AID 1873;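 active means GFP signal, as percent of the solvent control, above the screen mean plus 3 SD, about 149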); conditions: S. cerevisiae LAP4-GFP expression, 3 h, at 10 µM, stronger effect = higher value
[5] = yeast AGP1-GFP level changes, GLN3 branch – cell-based, multiplex flow cytometry, S. cerevisiae, primary screen (AID 1887;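 active means GFP signal above the screen-wide mean plus 3 SD, that is over about 124.5% of the solvent control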;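 further: AGP1-GFP fusion strain of S. cerevisiae within a five-strain barcoded multiplex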); conditions: 3 h, at 10 µM, stronger effect = higher value
[6] = reduced mouse 2C T cell binding to pMHC/ICAM-1 vesicles – MLPCN validation set, flow cytometry, LFA-1/ICAM-1 modulator project, pilot screen (AID 2523;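 active means response below a set limit, under 55% cells CD8-positive and vesicle-bound, and CD8 cells' 90th-percentile brightness under 279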;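 on vesicle binding response: mean PE anti-B7-1 fluorescence of CD8+ cells relative to row control; 100% = QL9-loaded vesicles with DMSO vehicle in the same plate row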); conditions: 2C mouse CD8+ T cells, at 7 µM, stronger effect = lower value; double positive events: measured here: CD8+/vesicle+ event percentage
[7] = molecular target: Integrin beta-1 (Homo sapiens) + Integrin alpha-4 (Homo sapiens) (UniProt P13612+P05556); assay: alpha4beta1 integrin LIBS antibody binding reduction – U937 cells, HUTS-21 mAb, flow cytometry, validation set, VLA-4 allosteric modulator project, pilot screen (AID 2674;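 active means inhibition above 50%, about 3 SD of the validation set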;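 further: antibody binding induced by the VLA-4 ligand LDV present at three times its Kd; 0% = LDV ligand with antibody and no compound and 100% = antibody without LDV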); conditions: HUTS-21 LIBS mAb binding, at 6.7 µM, stronger effect = higher value, binding induced by LDV ligand
[8] = calorie-restriction mimetic ROS inhibitors, yeast – validation compound set, pilot screen (AID 2706;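 active means superoxide response below 65% of plate, a cut near 3 SD across the whole screen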;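 further: yeast exposed to compound for one week at 30 degrees C before staining; 100% = mean of all compound wells on the same plate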); conditions: S. cerevisiae aging, superoxide DHE fluorescence; at 10 µM, stronger effect = lower value
[9] = molecular target: Beta-adrenergic receptor kinase 1 (Homo sapiens) (UniProt P25098); assay: GRK2 binders displacing RNA aptamer, biochemical, validation, human GRK2, bead flow cytometry (AID 488806;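 active means aptamer binding inhibition above 30%, about 3 SD of noise from non-fluorescent compounds; inactive means inhibition at or below 30%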); conditions: bead-bound GRK2, FAM-aptamer displacement, at 10 µM, stronger effect = higher value
[10] = molecular target: AP-2 complex subunit beta (Homo sapiens) (UniProt P63010); assay: beta-arrestin/AP2 interaction blockers – biochemical, validation set, GST-AP2 beads, flow cytometry, pilot screen (AID 504541); conditions: FITC arrestin peptide, at 10 µM, stronger effect = higher value, AP2 beta2 appendage fragment, R879A mutant;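 further: AP2 carries R879A mutation and is captured from E. coli lysate; bead-bound FITC arrestin peptide fluorescence measuring arrestin peptide binding to AP2; 0% = DMSO wells and 100% = excess unlabeled arrestin peptide control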
[11] = cytosolic pH regulators acting via V-ATPase – S. cerevisiae, pHLuorin, HTS validation (AID 504600; in the data active means response above about 15%;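 further: plate controls were DMSO for no effect and reference compound for full effect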); conditions: V-ATPase proton transport, at 10 µM, stronger effect = higher value
[12] = test system: anti-desmoglein-3 scFv antibody binding to human DSG3; assay: blockers of pathogenic pemphigus antibody–desmoglein-3 binding – biochemical, validation compound set, bead-based, flow cytometry, pilot screen (AID 588368;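 active means binding below the plate cutoff, the plate median minus 3 SD, with a reading above zero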;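 further: signal is the median channel fluorescence of bead-bound GFP antibody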); conditions: Protein G beads, DSG3-Fc, scFv-GFP binding, at 10 µM, stronger effect = lower value
[13] = Nile Red efflux blockade in pump-expressing yeast – validation compound set, multiplex, phenotypic, pilot screen (AID 588506;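 active means efflux inhibition above 0.42, the validation set average plus 4 SD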;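 further: Nile Red retained in cells so higher fluorescence means more efflux inhibition; 0 = negative control wells and 1 = enniatin B 25 µM full block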); conditions: S. cerevisiae pump-expressing triplex, Nile Red efflux flow cytometry; at 10 µM; stronger effect = higher value; the pumps come from Candida albicans
[14] = molecular target: ATP-binding cassette sub-family B member 6 (Homo sapiens) (UniProt Q9NP58); assay: blockers of ABCB6-driven porphyrin uptake – K562-ABCB6 cells, flow cytometry, validation set, pilot screen (AID 588550;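 active means inhibition above the screen-wide mean plus 3 SD, about 51%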;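 further: 0% = DMSO wells and 100% = benzethonium chloride 70 µM positive control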); conditions: K562-ABCB6 porphyrin accumulation, 1 h, at 10 µM, stronger effect = higher value
[15] = AML differentiation inducers, ER-HoxA9 marrow cells – cell-based, GFP/MAC1 double positive, flow cytometry, validation set, primary screen (AID 588685;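 active means differentiation response of at least 50%, scaled between solvent and reference control, from cells with both markers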;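 further: compound exposure lasts four days before antibody staining and flow analysis; 0% = DMSO wells and 100% = 5 µM fulvestrant positive control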); conditions: stronger effect = higher value, normalized: vehicle 0, fulvestrant 100
[16] = molecular target: Beta-2 adrenergic receptor (Homo sapiens) (UniProt P07550); assay: agonist-induced loss of surface beta2AR – cell-based, FAP fluorogen, flow cytometry, validation set, pilot screen (AID 504459;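 active means percent response above 42, roughly 3 SD of non-fluorescent test compounds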;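 further: agonist-driven loss of surface beta2AR via internalization measured by FAP dye flow cytometry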); conditions: Am2.2-beta2AR cells, at 10 µM, stronger effect = higher value
Sequence of Beta-2 adrenergic receptor (Homo sapiens) (P07550 whole entry, looked up): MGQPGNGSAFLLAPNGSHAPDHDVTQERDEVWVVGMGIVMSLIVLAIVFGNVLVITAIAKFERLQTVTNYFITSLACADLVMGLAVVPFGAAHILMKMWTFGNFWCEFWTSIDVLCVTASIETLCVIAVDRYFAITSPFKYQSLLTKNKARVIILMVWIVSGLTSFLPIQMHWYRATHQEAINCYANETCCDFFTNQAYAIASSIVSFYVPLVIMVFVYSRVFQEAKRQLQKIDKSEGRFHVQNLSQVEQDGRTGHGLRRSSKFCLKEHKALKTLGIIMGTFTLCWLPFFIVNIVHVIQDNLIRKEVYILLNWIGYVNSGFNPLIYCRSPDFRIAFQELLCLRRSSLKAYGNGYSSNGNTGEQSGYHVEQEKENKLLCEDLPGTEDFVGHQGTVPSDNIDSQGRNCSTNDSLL

Sequence of ATP-binding cassette sub-family B member 6 (Homo sapiens) (Q9NP58 whole entry, looked up): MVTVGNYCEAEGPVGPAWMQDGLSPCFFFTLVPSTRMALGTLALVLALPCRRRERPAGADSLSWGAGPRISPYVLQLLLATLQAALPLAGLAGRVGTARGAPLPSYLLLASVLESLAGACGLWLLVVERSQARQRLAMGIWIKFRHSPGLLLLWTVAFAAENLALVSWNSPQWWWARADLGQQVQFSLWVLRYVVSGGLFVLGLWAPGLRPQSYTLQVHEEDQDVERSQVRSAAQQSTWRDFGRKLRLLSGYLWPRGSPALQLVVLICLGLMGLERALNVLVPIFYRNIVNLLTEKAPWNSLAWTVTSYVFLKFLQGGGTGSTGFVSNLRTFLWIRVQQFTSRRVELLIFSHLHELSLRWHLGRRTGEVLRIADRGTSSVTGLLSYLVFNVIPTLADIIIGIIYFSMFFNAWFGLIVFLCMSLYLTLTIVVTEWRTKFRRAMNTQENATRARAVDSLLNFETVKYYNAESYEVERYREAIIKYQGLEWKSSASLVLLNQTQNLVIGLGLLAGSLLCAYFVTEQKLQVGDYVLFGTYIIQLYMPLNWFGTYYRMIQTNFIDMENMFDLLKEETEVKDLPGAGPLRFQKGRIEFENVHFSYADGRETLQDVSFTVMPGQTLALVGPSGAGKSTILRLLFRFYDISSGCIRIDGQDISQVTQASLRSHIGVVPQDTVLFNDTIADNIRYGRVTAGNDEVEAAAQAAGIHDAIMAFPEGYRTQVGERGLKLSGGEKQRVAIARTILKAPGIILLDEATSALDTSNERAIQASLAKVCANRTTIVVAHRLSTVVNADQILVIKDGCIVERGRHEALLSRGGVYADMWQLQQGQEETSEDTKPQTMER
Sequence of Beta-adrenergic receptor kinase 1 (Homo sapiens) (P25098 whole entry, looked up, the tested form may be a part): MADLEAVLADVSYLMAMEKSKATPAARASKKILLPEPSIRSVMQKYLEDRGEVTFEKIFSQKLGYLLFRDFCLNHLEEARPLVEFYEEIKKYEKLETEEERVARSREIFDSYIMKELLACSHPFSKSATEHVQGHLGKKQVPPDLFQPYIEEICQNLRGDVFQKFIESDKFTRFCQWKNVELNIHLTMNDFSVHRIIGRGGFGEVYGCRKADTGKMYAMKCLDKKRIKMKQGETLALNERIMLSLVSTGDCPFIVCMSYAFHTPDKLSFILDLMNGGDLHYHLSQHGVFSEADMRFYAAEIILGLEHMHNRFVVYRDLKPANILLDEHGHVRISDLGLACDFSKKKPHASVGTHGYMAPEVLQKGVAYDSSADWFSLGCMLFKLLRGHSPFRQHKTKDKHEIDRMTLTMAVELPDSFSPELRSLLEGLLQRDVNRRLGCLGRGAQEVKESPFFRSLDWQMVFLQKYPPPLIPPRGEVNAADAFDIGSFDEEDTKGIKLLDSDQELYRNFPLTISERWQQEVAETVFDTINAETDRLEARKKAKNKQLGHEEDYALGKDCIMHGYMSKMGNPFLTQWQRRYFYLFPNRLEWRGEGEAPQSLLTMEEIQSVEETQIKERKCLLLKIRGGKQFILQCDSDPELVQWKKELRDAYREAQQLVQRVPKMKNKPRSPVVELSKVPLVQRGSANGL
Sequence of Integrin beta-1 (Homo sapiens) + Integrin alpha-4 (Homo sapiens) (P05556 whole entry, looked up): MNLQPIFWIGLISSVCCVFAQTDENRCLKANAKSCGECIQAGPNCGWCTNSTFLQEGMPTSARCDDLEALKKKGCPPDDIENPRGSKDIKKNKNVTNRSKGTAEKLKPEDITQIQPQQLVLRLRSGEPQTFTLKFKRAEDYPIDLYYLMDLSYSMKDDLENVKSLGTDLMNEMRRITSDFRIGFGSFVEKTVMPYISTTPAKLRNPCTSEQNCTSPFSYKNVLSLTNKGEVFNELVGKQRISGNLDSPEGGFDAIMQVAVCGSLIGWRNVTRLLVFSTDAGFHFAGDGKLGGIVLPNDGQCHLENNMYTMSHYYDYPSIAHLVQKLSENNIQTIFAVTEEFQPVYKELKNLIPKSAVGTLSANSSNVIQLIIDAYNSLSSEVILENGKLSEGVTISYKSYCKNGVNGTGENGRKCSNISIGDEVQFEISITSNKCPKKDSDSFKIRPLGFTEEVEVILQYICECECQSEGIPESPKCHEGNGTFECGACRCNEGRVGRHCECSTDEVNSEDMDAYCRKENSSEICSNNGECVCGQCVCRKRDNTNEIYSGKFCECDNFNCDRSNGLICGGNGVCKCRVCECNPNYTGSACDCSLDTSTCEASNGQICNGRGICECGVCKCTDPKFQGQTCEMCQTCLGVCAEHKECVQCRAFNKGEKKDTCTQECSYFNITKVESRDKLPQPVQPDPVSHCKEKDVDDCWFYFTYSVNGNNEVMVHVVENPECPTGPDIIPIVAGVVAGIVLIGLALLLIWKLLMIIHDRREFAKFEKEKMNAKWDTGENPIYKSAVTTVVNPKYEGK
Sequence of Integrin beta-1 (Homo sapiens) + Integrin alpha-4 (Homo sapiens) (P13612 whole entry, looked up): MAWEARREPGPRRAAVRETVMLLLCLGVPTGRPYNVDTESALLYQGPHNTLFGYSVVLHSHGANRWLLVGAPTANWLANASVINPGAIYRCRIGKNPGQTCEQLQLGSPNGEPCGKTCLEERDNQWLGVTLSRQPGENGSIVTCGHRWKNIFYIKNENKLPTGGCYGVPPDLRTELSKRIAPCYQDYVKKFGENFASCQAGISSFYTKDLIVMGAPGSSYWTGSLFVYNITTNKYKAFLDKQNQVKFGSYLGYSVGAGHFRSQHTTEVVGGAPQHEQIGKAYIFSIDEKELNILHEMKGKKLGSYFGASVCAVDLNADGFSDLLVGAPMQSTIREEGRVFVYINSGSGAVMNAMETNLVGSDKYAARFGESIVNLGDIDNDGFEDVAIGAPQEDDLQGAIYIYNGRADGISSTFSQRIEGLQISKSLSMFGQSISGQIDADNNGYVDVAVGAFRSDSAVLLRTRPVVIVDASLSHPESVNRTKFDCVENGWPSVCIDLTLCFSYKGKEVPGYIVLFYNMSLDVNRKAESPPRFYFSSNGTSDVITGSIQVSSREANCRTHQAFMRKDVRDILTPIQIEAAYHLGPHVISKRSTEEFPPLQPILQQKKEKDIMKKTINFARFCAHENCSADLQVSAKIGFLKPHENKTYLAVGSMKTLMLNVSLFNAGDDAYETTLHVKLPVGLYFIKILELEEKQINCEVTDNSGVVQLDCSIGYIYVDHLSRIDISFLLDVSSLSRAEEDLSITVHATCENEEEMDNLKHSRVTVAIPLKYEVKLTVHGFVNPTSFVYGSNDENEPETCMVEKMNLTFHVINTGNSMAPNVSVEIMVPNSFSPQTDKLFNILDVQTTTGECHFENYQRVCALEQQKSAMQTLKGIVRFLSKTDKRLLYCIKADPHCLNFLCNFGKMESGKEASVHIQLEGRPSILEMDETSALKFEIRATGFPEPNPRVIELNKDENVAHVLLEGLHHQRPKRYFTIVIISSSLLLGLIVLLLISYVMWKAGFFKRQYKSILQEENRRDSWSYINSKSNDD
Sequence of AP-2 complex subunit beta (Homo sapiens) (P63010 whole entry, looked up, the tested form may be a part, one chain of several): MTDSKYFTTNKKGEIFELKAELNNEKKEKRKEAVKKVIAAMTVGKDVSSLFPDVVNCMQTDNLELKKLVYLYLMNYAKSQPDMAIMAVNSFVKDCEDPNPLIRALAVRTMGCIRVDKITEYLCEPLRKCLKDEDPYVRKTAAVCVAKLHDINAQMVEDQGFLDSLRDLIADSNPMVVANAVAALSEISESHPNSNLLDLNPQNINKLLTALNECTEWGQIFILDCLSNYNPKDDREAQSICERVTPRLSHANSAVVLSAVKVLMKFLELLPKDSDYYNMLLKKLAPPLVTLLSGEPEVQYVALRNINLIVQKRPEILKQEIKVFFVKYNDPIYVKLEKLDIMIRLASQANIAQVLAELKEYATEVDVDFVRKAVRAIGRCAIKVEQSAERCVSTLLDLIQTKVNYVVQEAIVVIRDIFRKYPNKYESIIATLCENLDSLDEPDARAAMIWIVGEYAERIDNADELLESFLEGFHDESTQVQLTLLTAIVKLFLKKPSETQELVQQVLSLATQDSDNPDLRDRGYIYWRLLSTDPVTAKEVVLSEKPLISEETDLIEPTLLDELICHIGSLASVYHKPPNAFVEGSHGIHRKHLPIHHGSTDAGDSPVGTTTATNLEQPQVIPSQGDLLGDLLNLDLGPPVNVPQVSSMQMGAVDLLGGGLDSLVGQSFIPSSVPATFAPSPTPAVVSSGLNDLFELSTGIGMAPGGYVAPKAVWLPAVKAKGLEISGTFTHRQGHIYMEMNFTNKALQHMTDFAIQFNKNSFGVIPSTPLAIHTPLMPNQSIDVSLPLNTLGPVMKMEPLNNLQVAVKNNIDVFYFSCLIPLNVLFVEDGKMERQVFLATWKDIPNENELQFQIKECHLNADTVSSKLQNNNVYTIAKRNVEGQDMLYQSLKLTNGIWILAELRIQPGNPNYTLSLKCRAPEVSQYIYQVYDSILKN

Row | Compound | percent of DMSO control GFP [1] | GFP response vs DMSO [2] | percent response of DMSO control [3] | GFP response vs DMSO [4] | GFP response, % of DMSO [5] | double positive events [6] | vesicle binding response [6] | inhibition [7] | superoxide response (% of plate) [8] | aptamer binding inhibition [9] | inhibition [10] | response [11] | binding (% of control) [12] | efflux inhibition (fraction of control) [13] | inhibition [14] | differentiation response [15] | response [16]
1 | O=C(c1ccc(O)cc1)c1ccc(O)cc1O | 101% (inactive) | 108% (inactive) | 104% (inactive) | 101% (inactive) | 99.1% (inactive) | 59.2% | 122% (inactive) | 4.42% (inactive) | 95.7% (inactive) | 3% (inactive) | 45.5% (inactive) | -7.71% (inactive) | 96.9% (inactive) | 0.06 (inactive) | 6% (inactive) | 49.9% (active) | 
2 | CC(C)CC(NC(=O)C1CCCN1C(=O)OC(C)(C)C)C(=O)NCC(N)=O (stereo not drawn) (Boc-Pro-Leu-Gly-NH2; configuration not given here) | 97.3% (inactive) | 98.9% (inactive) | 92% (inactive) | 94.3% (inactive) | 91.8% (inactive) | 62.8% | 171% (inactive) | -3.97% (inactive) | 89.5% (inactive) | 4% (inactive) | -1.69% (inactive) | -1.76% (inactive) | 102% (inactive) | 0.18 (inactive) | 8% (inactive) | 19.2% (inactive) | 
3 | CC(=O)OCC(=O)[C@@]12OC3(CCCC3)O[C@@H]1C[C@H]1[C@@H]3CCC4=CC(=O)C=C[C@]4(C)[C@@]3(F)[C@@H](O)C[C@@]12C | 98.5% (inactive) | 96.9% (inactive) | 99.8% (inactive) | 106% (inactive) | 101% (inactive) | 61.4% | 173% (inactive) | -12.4% (inactive) | 97% (inactive) | 2% (inactive) | 26.6% (inactive) | -4.26% (inactive) | 96.4% (inactive) | 0.9 (active) | 6% (inactive) | -3.43% (inactive) | 
4 | COc1cc2c(cc1OC)-c1cc(OCc3ccccc3Cl)nc(=O)n1CC2 | 98.8% (inactive) | 98.9% (inactive) | 101% (inactive) | 99.4% (inactive) | 97.5% (inactive) | 57.7% | 172% (inactive) | 9.09% (inactive) | 97.5% (inactive) | 4% (inactive) | 4.7% (inactive) | -7% (inactive) | 99.8% (inactive) | 0.06 (inactive) | 4% (inactive) | -18% (inactive) | 
5 | O=S(=O)(NCCCCCNS(=O)(=O)c1ccccc1)c1ccccc1 | 104% (inactive) | 105% (inactive) | 95.9% (inactive) | 92.3% (inactive) | 92.8% (inactive) | 57.2% | 127% (inactive) | -13.3% (inactive) | 104% (inactive) | -3% (inactive) | 3.03% (inactive) | 1.49% (inactive) | 103% (inactive) | 0.56 (active) | 10% (inactive) | -11.5% (inactive) | 
6 | CC(C)[N+](C)(CCOC(=O)C1c2ccccc2Oc2ccccc21)C(C)C | 99.6% (inactive) | 101% (inactive) | 109% (inactive) | 85.3% (inactive) | 101% (inactive) | 56% | 192% (inactive) | 1.62% (inactive) | 81.9% (inactive) | 0% (inactive) | -3.24% (inactive) | 9.45% (inactive) | 97.3% (inactive) | -0.09 (inactive) | 7% (inactive) | 1.41% (inactive) | 
7 | Cc1ccc2[nH]c3c(c2c1)CN(C)CC3 | 102% (inactive) | 107% (inactive) | 97.9% (inactive) | 97.4% (inactive) | 100% (inactive) | 63.4% | 188% (inactive) | 9.09% (inactive) | 99.8% (inactive) | 5% (inactive) | 15.9% (inactive) | -3.83% (inactive) | 105% (inactive) | -0.09 (inactive) | 12% (inactive) | -8.27% (inactive) | 
8 | COc1ccccc1C(=O)c1cc2ccc(O)cc2oc1=O | 103% (inactive) | 110% (inactive) | 105% (inactive) | 100% (inactive) | 100% (inactive) | 57.1% | 147% (inactive) | 12.8% (inactive) | 99.2% (inactive) | 1% (inactive) | -2.87% (inactive) | 5.05% (inactive) | 104% (inactive) | 0.03 (inactive) | -208% (inactive) | -14.7% (inactive) | 
9 | CC(=O)NCCCCCCNC(C)=O | 106% (inactive) | 92.8% (inactive) | 110% (inactive) | 90.3% (inactive) | 106% (inactive) | 55.5% | 198% (inactive) | 4.42% (inactive) | 85.1% (inactive) | -1% (inactive) | -11.9% (inactive) | 6% (inactive) | 94.1% (inactive) | -0.31 (inactive) | 5% (inactive) | -22.8% (inactive) | 
10 | CC(C)(C)NCC(O)c1cc(O)cc(O)c1 (stereo not given) | 97.8% (inactive) | 102% (inactive) | 95.1% (inactive) | 106% (inactive) | 119% (inactive) | 61.6% | 190% (inactive) | -15.6% (inactive) | 113% (inactive) |  | -13.2% (inactive) | -6.14% (inactive) | 100% (inactive) | -0.04 (inactive) | 6% (inactive) | -4.99% (inactive) | 
11 | CN(C)CCOC(C)(c1ccccc1)c1ccccn1 (stereo not given) | 100% (inactive) | 104% (inactive) | 93.1% (inactive) | 83.5% (inactive) | 93.7% (inactive) | 63.3% | 129% (inactive) | -1.49% (inactive) |  | 2% (inactive) | 13.9% (inactive) | -1.19% (inactive) | 106% (inactive) | 0.74 (active) | 6% (inactive) | 13.9% (inactive) | 2.25% (inactive)
